In ChEMBL document CHEMBL3433997, “St. Jude Leishmania screening dataset” (2016):

What was measured:
Format in all cases: functional
[1] = molecular target: Solute carrier family 2, facilitated glucose transporter member 1 (Homo sapiens) (UniProt P11166); assay: ST_JUDE_LEISH: Cytotoxicity at 2uM final concentration against transgenic Leishmania Mexicana promastigotes LmGLUT1 that are glucose transport deficient and complemented with the human glucose transporter GLUT1. Activity is measured by DNA content using SYBR green in vitro
Sequence of Solute carrier family 2, facilitated glucose transporter member 1 (Homo sapiens) (P11166 whole entry): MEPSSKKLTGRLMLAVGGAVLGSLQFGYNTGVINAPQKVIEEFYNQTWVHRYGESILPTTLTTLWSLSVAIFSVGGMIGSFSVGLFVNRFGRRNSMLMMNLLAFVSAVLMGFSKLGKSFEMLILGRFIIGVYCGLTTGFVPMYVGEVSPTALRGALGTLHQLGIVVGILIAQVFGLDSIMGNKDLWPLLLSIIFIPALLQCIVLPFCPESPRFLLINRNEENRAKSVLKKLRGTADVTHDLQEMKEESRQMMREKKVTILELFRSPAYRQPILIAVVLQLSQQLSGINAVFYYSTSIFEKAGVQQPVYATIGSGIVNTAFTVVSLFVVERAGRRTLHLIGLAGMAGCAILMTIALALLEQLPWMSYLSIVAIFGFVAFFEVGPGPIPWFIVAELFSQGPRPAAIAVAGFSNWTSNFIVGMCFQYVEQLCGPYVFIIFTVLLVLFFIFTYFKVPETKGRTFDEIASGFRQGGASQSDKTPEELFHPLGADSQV

[2] = molecular target: Hexose transporter 1 (Plasmodium falciparum) (UniProt O97467); assay: ST_JUDE_LEISH: Cytotoxicity at 2uM final concentration against transgenic Leishmania Mexicana promastigotes LmPfHT that are glucose transport deficient and complemented with the Plasmodium falciparum hexose transporter. Activity is measured by DNA content using SYBR green in vitro
[3] = molecular target: Glucose transporter (Leishmania mexicana) (UniProt O61059); assay: ST_JUDE_LEISH: Cytotoxicity at 2uM final concentration against transgenic Leishmania Mexicana promastigotes LmGT2 that are glucose transport deficient and complemented with the L. Mexicana glucose transporter 2. Activity is measured by DNA content using SYBR green in vitro

CC(C)NCc1ccc(-c2ccc(-c3nc4cc(C(F)(F)F)ccc4[nH]3)cc2)cc1
inhibition [1]: 1.09%
inhibition [2]: -1.61%
inhibition [3]: 2.69%

CCn1c(-c2nonc2N)nc2c(-c3cccc(NC(=O)Nc4ccc(C#N)cc4)c3)ncc(OCCCN)c21
inhibition [1]: 1.92%
inhibition [2]: -0.33%
inhibition [3]: 2.67%

N#Cc1ccccc1C1CCN(C2CCC(Nc3cc(-c4cccnc4)ccn3)CC2)CC1 (stereo unspecified)
inhibition [1]: 2.02%
inhibition [2]: 1.09%
inhibition [3]: 2.26%

COc1cc(-n2cnc3cc(-c4ccc([N+](=O)[O-])cc4)sc3c2=O)ccc1OCCN1CCCC1
inhibition [1]: 19.5%
inhibition [2]: 20%
inhibition [3]: 16%

O=C(COc1ccccc1Cc1ccccc1)Nc1cc(Cl)ccc1-n1cncn1
inhibition [1]: 4.5%
inhibition [2]: 4.62%
inhibition [3]: 3.15%

CCOC(=O)CCCCOc1c(OC)cc(Cc2cnc(N)nc2N)cc1OC
inhibition [1]: 6.18%
inhibition [2]: 6.88%
inhibition [3]: 6.09%

CCC(C)NS(=O)(=O)c1ccc2nc(Nc3ccc(C)cc3)n([C@H](C)C(C)(C)C)c2c1 (stereo partly specified)
inhibition [1]: 2.68%
inhibition [2]: 0.25%
inhibition [3]: -0.82%

Nc1nc(N)c2c(ccc3ccccc32)n1
inhibition [1]: 14.7%
inhibition [2]: 28.9%
inhibition [3]: 19%

COc1ccc2nccc([C@@H](O)CN3CCC(NCc4cc5ccccc5s4)CC3)c2c1
inhibition [1]: 5.41%
inhibition [2]: 10.3%
inhibition [3]: 0.03%

O=C(Nc1cccc(F)c1)c1ccc(C(=O)NC2CCN(CC3CCCCC3)CC2)cc1
inhibition [1]: 1.87%
inhibition [2]: 5.33%
inhibition [3]: 1.84%

COc1cccc2cc(C(=O)N[C@@H](CC(C)C)C(=O)N[C@H](/C=N/N3C(=O)CN(Cc4ccccc4)C3=O)CCc3ccccc3)oc12
inhibition [1]: 7.07%
inhibition [2]: 8.34%
inhibition [3]: 6.11%

C#CCNC(=O)c1ccc(-c2ccnc(Nc3cccc(CCCN4CCOCC4)c3)n2)s1
inhibition [1]: 37.4%
inhibition [2]: 37.9%
inhibition [3]: 27.2%

CCc1ccccc1OCCCON1C(=N)N=C(N)NC1(C)C
inhibition [1]: 28.6%
inhibition [2]: 37.9%
inhibition [3]: 29.2%

CCN(CC)CCOc1ccc(NC(=O)c2oc3ccccc3c2C=Cc2ccccc2)cc1
inhibition [1]: 4.92%
inhibition [2]: -0.45%
inhibition [3]: 0.81%

O=C(c1cccc(-c2cccc(-c3nc4cc(C(F)(F)F)ccc4[nH]3)c2)c1)N1CCCCC1CN1CCC(O)C1 (stereo unspecified)
inhibition [1]: -0.81%
inhibition [2]: -0.87%
inhibition [3]: -1.32%

O=C(Nc1cccc(CN2CCCN(Cc3ccc(O)cc3)CC2)c1)c1cccc(C(F)(F)F)c1
inhibition [1]: 10.5%
inhibition [2]: 9.62%
inhibition [3]: 11.3%

O=C(N[C@H]1CCN(CCc2ccc(O[C@H]3CCNC3)cc2)C1)c1ccc(Cl)c(Cl)c1
inhibition [1]: 14.2%
inhibition [2]: 10.1%
inhibition [3]: 14.5%

O=[N+]([O-])c1ccccc1/C=N/Nc1ccnc2ccc(C(F)(F)F)cc12
inhibition [1]: -0.59%
inhibition [2]: 2.42%
inhibition [3]: 0.08%

Oc1ccc2nc(NCCCc3ccccc3)nc(NCCCc3ccccc3)c2c1
inhibition [1]: 28.4%
inhibition [2]: 20.7%
inhibition [3]: 11.1%

O=C1c2cc(I)ccc2SC1c1ccccc1 (stereo unspecified)
inhibition [1]: 1.22%
inhibition [2]: 0.48%
inhibition [3]: 0.13%

CCOc1ccc2[nH]c(C)cc(=NN=Cc3ccccc3)c2c1
inhibition [1]: 3.33%
inhibition [2]: 2.11%
inhibition [3]: 2.8%

CC(C)C[C@H](NC(=O)c1cccc(F)c1)C(=O)N[C@H](/C=N/NC(=O)c1ccccc1)CCc1ccccc1
inhibition [1]: -1.39%
inhibition [2]: 3.32%
inhibition [3]: 0.18%

O=c1c(Br)ccccc1Br
inhibition [1]: 1.2%
inhibition [2]: 3.16%
inhibition [3]: 2.97%

CCCC(C(CC1CCC(C)CC1)C(=O)NC(CCCNc1ncccn1)C(=O)Nc1nccs1)N(O)C=O (stereo unspecified)
inhibition [1]: 3.88%
inhibition [2]: 3.89%
inhibition [3]: 5.63%

CCOc1ccc(Br)cc1/C=C/C(=O)Nc1ccc2c(c1)CN(C)CCC2
inhibition [1]: 4.12%
inhibition [2]: 5.18%
inhibition [3]: 4.34%

Cc1ccc(NC(=O)Nc2ccc(I)c(OCCN(C)C)c2)cc1Cl
inhibition [1]: 10.6%
inhibition [2]: 7.2%
inhibition [3]: 5.01%

COc1ccc(N2CCN(CCCCNC(=O)c3ccc(NC(=O)c4cccc(Cl)c4)cc3)CC2)c(OC)c1
inhibition [1]: 3.81%
inhibition [2]: 0.48%
inhibition [3]: 4.97%

O=C(c1cc2nc3c(c(C(F)(F)F)n2n1)CCc1ccccc1-3)N1CCN2CCCC2C1 (stereo unspecified)
inhibition [1]: 2.06%
inhibition [2]: 2.1%
inhibition [3]: 2.07%

CC(=O)Nc1cccc(CNc2cc(C)nc(Nc3ccc(C)cc3)n2)c1
inhibition [1]: 9.07%
inhibition [2]: 8.32%
inhibition [3]: 0.76%

Cc1cc(N[C@@H](Cc2ccccc2)C(=O)NCCc2ccccc2)nc(NCc2ccccc2C)n1
inhibition [1]: 2.31%
inhibition [2]: 2.04%
inhibition [3]: -0.14%

COc1cc(-c2cc3cc(Cl)c(Cl)cc3[nH]2)ccc1C(=O)NCCC1CCCN1C (stereo unspecified)
inhibition [1]: -0.78%
inhibition [2]: -0.94%
inhibition [3]: -1.26%

CC(CN(C)C)C(=O)Nc1cccc(-c2ccc(-c3nc4cc(C(F)(F)F)ccc4[nH]3)cc2)c1 (stereo unspecified)
inhibition [1]: 11%
inhibition [2]: 9.17%
inhibition [3]: 4.86%

CCCNc1ccc2nccc(CCN3CCC(NCc4ccc5c(n4)NC(=O)CS5)CC3)c2n1
inhibition [1]: 3.5%
inhibition [2]: 2.84%
inhibition [3]: 8.69%

Cc1noc(C)c1-c1cccc(C(=O)NC2CCN(CCNC(=O)C(c3ccccc3)c3ccccc3)CC2)c1
inhibition [1]: 2.71%
inhibition [2]: 1.09%
inhibition [3]: 1.64%

Cc1cc(C(=O)Nc2ccc(OCc3ccccc3)cc2)on1
inhibition [1]: -1.56%
inhibition [2]: -2.29%
inhibition [3]: 0.64%

Cc1nc(N2CCC(C)CC2)c2c3c(sc2n1)CCCC3
inhibition [1]: 2.21%
inhibition [2]: 2.09%
inhibition [3]: 0.47%

COc1ccc2cc(CNCCCCCCNCc3ccc4cc(OC)ccc4c3)ccc2c1
inhibition [1]: 107%
inhibition [2]: 107%
inhibition [3]: 103%

CS(=O)(=O)Nc1cccc(-c2cnc3[nH]cc(-c4ccc(CCC(=O)O)cc4)c3c2)c1
inhibition [1]: 2.69%
inhibition [2]: 1.66%
inhibition [3]: 4.76%

Cc1cc(N2CCOCC2)nc2ccc(NC(=O)c3cccc([N+](=O)[O-])c3)cc12
inhibition [1]: 5.27%
inhibition [2]: 4.5%
inhibition [3]: 3.77%

NC(=O)C1CCN(Cc2ccc(-c3cccc(-c4nc5cc(F)ccc5[nH]4)c3)cc2)CC1
inhibition [1]: -0.89%
inhibition [2]: -0.57%
inhibition [3]: -1.49%

COc1ccc2nccc(N3CCC(NCCNCc4ccc5c(n4)NC(=O)CS5)C3)c2n1 (stereo unspecified)
inhibition [1]: 3.26%
inhibition [2]: 4.23%
inhibition [3]: 4.55%

Cc1cccc(CNc2ncc(C)c(NCCC(=O)Nc3ccccc3)n2)c1
inhibition [1]: 15.3%
inhibition [2]: 12.7%
inhibition [3]: 6.61%

Nc1cnc(C#Cc2cc3ncnc(N(CCN4CCOCC4)c4ccc(OCc5cccc(F)c5)c(Cl)c4)c3s2)cn1
inhibition [1]: 1.16%
inhibition [2]: 0.42%
inhibition [3]: -3.58%

CC(C)c1ccc(NS(=O)(=O)c2cccc(C(=O)NC3CCN(CC4CCCCC4)CC3)c2)cc1
inhibition [1]: 3.07%
inhibition [2]: 1.15%
inhibition [3]: 1.74%

CCc1cn2c3c(cc(C(=O)N[C@@H](Cc4cccc(Cl)c4)[C@H](O)CNC4CCCCC4)cc13)N(C)S(=O)(=O)CC2
inhibition [1]: -0.29%
inhibition [2]: 1.09%
inhibition [3]: -0.36%

O=C(NCCCCN1CCN(c2cccc3ccccc23)CC1)c1ccc(NC(=O)c2ccc(Cl)cc2)cc1
inhibition [1]: 2.65%
inhibition [2]: 2.81%
inhibition [3]: 2.29%

O=C(/C=C/c1ccc(Cl)c(Cl)c1)N1CCC(CNCc2cccc3cc[nH]c23)CC1
inhibition [1]: 1.64%
inhibition [2]: 0.75%
inhibition [3]: 1.48%

CCC(C)NC(=O)Nc1ccc(-c2cccc(-c3nc4cccc(C)c4[nH]3)c2)cc1 (stereo unspecified)
inhibition [1]: 0.47%
inhibition [2]: 0.26%
inhibition [3]: -0.8%

COc1ccc2nccc([C@@H](O)CN3CCC(NC(=O)/C=C/c4ccc(F)c5ccccc45)CC3)c2c1
inhibition [1]: 8.56%
inhibition [2]: 5.8%
inhibition [3]: 5.26%

Cc1cc(Nc2ccc(O)cc2)nc2cc(O)ccc12
inhibition [1]: 3.16%
inhibition [2]: 1.93%
inhibition [3]: 3.51%

Cc1nc(Nc2ccncc2)cc(-c2ccncc2)n1
inhibition [1]: 0.59%
inhibition [2]: 4.18%
inhibition [3]: 2.92%

O=C(/C=C/c1ccc(Cl)c(Cl)c1)N1CCC(CCN2CCc3[nH]c4ccccc4c3C2)CC1
inhibition [1]: 12.4%
inhibition [2]: 5.55%
inhibition [3]: 4.33%

Cc1cccc2nc(-c3cccc(-c4ccc(NC(=O)C(=O)c5cccn5C)cc4)c3)[nH]c12
inhibition [1]: 2.86%
inhibition [2]: 0.6%
inhibition [3]: -2.97%

Cc1cccc2nc(-c3cccc(-c4cccc(CN5CCCC5CN)c4)c3)[nH]c12 (stereo unspecified)
inhibition [1]: -0.26%
inhibition [2]: -1.1%
inhibition [3]: -2.17%

O=C(C=Cc1ccc(Cl)c(Cl)c1)NCCCCCN1CCC(CCCNC(=O)C2CC2c2ccccc2)CC1 (stereo unspecified)
inhibition [1]: 1.26%
inhibition [2]: 0.65%
inhibition [3]: 1.16%

O=C(CCN(Cc1ccco1)c1nc(-c2ccc(F)cc2)nc2ccccc12)NC1CC1
inhibition [1]: 4.96%
inhibition [2]: 1.65%
inhibition [3]: 9.67%

Oc1ccc2[nH]cc(C3CCN(CCC(c4ccccc4)c4ccccc4)CC3)c2c1
inhibition [1]: 4.66%
inhibition [2]: 3.07%
inhibition [3]: 4.21%

O=C(/C=C/c1ccc(Cl)c(Cl)c1)NCCCCCN1CCCN(C(=O)Nc2ccc(F)c(Cl)c2)CC1
inhibition [1]: 1.23%
inhibition [2]: 1.72%
inhibition [3]: 3.64%

Cc1[nH]c2ccc(NS(C)(=O)=O)cc2c1C1CCN(CCC2CCN(C(=O)/C=C/c3ccc(Cl)c(Cl)c3)CC2)CC1
inhibition [1]: -0.38%
inhibition [2]: -1.33%
inhibition [3]: -1.24%

Cc1cc(F)ccc1Nc1nc(N(C)c2ccccc2)c2cc(OCCCN(C)C)ccc2n1
inhibition [1]: 2.53%
inhibition [2]: 3.15%
inhibition [3]: 4.25%

Nc1cccc(CNCc2cccc(-c3ccc(-c4nc5ccccc5[nH]4)cc3)c2)c1
inhibition [1]: -1.29%
inhibition [2]: -0.89%
inhibition [3]: -0.37%

C[C@H](Cc1ccc(OCCNC[C@H](O)c2cccc(Cl)c2)cc1)NC[C@H](O)c1ccc(Cl)c(Cl)c1
inhibition [1]: 2.67%
inhibition [2]: 1.89%
inhibition [3]: 3.19%

O=C(NCc1cc2c(cc1Cl)OCO2)c1ccc(CNC2CCN(Cc3ccccc3)CC2)cc1
inhibition [1]: 0.15%
inhibition [2]: 0.96%
inhibition [3]: 0.48%

CN1CCN(c2ccc(Nc3nc(N)c4ccn(C5CCC5)c4n3)cc2)CC1
inhibition [1]: 4.19%
inhibition [2]: 4.27%
inhibition [3]: 2.97%

Fc1ccc2[nH]c3c(NCCCN4CCOCC4)ncnc3c2c1
inhibition [1]: 1.79%
inhibition [2]: 0.7%
inhibition [3]: -0.69%

Cc1cccc2nc(-c3cccc(-c4cccc(NC(=O)C(C)CN5CCN(C)CC5)c4)c3)[nH]c12 (stereo unspecified)
inhibition [1]: 1.94%
inhibition [2]: 1.44%
inhibition [3]: 5.8%

CNc1ccc(CNCc2ccc(-c3ccc(-c4nc5cc(F)ccc5[nH]4)cc3)cc2)cc1
inhibition [1]: 3.2%
inhibition [2]: -0.46%
inhibition [3]: -0.33%

O=C(Nc1ccc(Cl)cc1C(=O)Nc1ccncc1)c1ccc(Cl)cc1Cl
inhibition [1]: 6.71%
inhibition [2]: 5.88%
inhibition [3]: 5.53%

Nc1cccc(CNCc2ccc(-c3ccc(-c4nc5ccccc5[nH]4)s3)cc2)c1
inhibition [1]: 2.71%
inhibition [2]: -0.53%
inhibition [3]: 2.48%

Cc1[nH]c(C)c(-c2ccc(-c3ccccc3F)nc2)c(=O)c1Br
inhibition [1]: 2.19%
inhibition [2]: 4.24%
inhibition [3]: 1.41%

N#CCCN1CCN(Cc2cccc(-c3ccc(-c4nc5ccccc5[nH]4)s3)c2)CC1
inhibition [1]: -1.29%
inhibition [2]: -2.37%
inhibition [3]: -0.4%

Cc1oc(-c2cccc(Oc3ccccc3)c2)nc1CN(Cc1cnn(C)c1)C(C)C
inhibition [1]: 1.56%
inhibition [2]: 1.15%
inhibition [3]: 1.83%
